Test results taken from PubChem BioAssay (EPA / NIEHS).
Inconclusive results are not listed. Calls of active or inactive are those of the source. The calls were made as follows: active = hit-call score of the fitted dose curve at least 0.9, where 1 is the maximum; inconclusive = response in the unintended direction; inactive = score below 0.9.

What was measured:
[1] = target: Luciferin 4-monooxygenase (Photinus pyralis) (UniProt P08659); experiment: CCTE_Simmons_QuantiLum_inhib_2: CCTE's Firefly Luciferase Inhibition Assay, Simmons Lab (AID 2283767);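 as to AC50: potency for inhibitors that lower luciferase luminescence relative to DMSO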
Sequence of Luciferin 4-monooxygenase (Photinus pyralis) (P08659 whole entry, looked up): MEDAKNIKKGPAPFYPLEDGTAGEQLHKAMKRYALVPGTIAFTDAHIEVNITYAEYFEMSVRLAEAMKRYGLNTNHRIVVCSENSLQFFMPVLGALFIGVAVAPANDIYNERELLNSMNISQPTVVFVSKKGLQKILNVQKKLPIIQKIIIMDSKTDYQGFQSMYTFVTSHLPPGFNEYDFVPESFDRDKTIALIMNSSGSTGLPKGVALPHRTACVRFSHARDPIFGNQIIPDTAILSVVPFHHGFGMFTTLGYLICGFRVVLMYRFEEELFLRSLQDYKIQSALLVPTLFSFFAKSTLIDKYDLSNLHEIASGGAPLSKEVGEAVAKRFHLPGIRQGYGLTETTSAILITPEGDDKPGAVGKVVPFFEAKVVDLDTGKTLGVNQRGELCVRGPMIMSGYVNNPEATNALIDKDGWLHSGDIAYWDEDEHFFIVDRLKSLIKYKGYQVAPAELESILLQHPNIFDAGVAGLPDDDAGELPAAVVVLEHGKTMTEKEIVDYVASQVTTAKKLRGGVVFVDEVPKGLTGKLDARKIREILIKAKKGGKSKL
Method in brief: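 First, 5 ng purified luciferase in phosphate buffer with BSA is dispensed per well. Next, test chemicals (5 nM to 87.5 uM final, 0.5% DMSO) are added and incubated 30 min at 37C in darkness. Finally, luciferin reagent is injected and luminescence read kinetically.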

[2] = ACEA_AR_agonist_AUC_viability: ACEA Biosciences xCELLigence Real-Time Cell Analysis on Androgen Receptor Agonism for Viability (AID 2283775);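 as to AC50: viability read 80 hours after compound addition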
Method in brief: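 22Rv1 cells; impedance growth kinetics; 8-pt 1:4 dilutions from 100 uM top final, ≤0.5% DMSO; n = 2; 80 h read; AUC viability, loss-of-signal vs DMSO.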

[3] = ACEA_AR_antagonist_AUC_viability: ACEA Biosciences xCELLigence Real-Time Cell Analysis on Androgen Receptor Antagonism for Viability (AID 2283776);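 also: 22Rv1 human prostate cancer cells growing on impedance electrode plates; area under impedance growth curve at 80 h after dosing as viability; hits lower the growth signal relative to DMSO meaning cytotoxicity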
Method in brief: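 Viability endpoint from label-free cell-index monitoring: 22Rv1 cultures treated with an eight-point 1:4 dilution series starting at 100 uM final, AUC at 80 h fitted against DMSO.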

COc1ccccc1N=Nc1c(S(=O)(=O)O)cc2cc(S(=O)(=O)O)cc(NC(C)=O)c2c1O
AC50 [1]: 13.8 µM (active) | outcome [2]: inactive | outcome [3]: inactive

Nc1ccccc1[N+](=O)[O-]
outcome [2]: inactive

c1ccc(Oc2ccccc2)cc1
outcome [2]: inactive

CC(C)NCC(O)COc1ccc(CC(N)=O)cc1 (centres undefined)
outcome [1]: inactive | outcome [2]: inactive

O=C(O)c1ccc(O)cc1
outcome [1]: inactive | outcome [2]: inactive | outcome [3]: inactive

C=CC(=O)OCCCC
outcome [2]: inactive

CCCCCCCCCC(=O)OC
outcome [2]: inactive

CCCCCCC(C)(C)S
outcome [2]: inactive

CC(C)CCCCCCc1ccc(OCCOCCO)cc1
outcome [2]: inactive

C#CC(C)(O)CC(C)C (centres undefined)
outcome [2]: inactive

CCCCCCCC(=O)OCC(O)CO (centres undefined)
outcome [2]: inactive

O=CCc1ccccc1
outcome [2]: inactive

Cc1ccc(S(=O)(=O)Oc2ccc(N=Nc3ccc(-c4ccc(N=Nc5c(O)ccc6cc(S(=O)(=O)O)cc(S(=O)(=O)O)c56)c(C)c4)cc3C)cc2)cc1
AC50 [1]: 17.4 µM (active) | AC50 [2]: 7.03 µM (active)

CCCOCCO
outcome [2]: inactive | outcome [3]: inactive

COS(=O)(=O)O
outcome [2]: inactive

CCCC(=O)OC(C)(C)Cc1ccccc1
outcome [2]: inactive | outcome [3]: inactive

Clc1ccc(C(c2ccccc2Cl)C(Cl)Cl)cc1 (centres undefined)
outcome [2]: inactive | outcome [3]: inactive

CC1CC(O)CC(C)(C)C1 (centres undefined)
outcome [2]: inactive | outcome [3]: inactive

CCCCC1CCC(O)CC1 (centres undefined)
outcome [2]: inactive | outcome [3]: inactive

CCCCCCCCCCCCCC(=O)OCC(O)CO (centres undefined)
outcome [2]: inactive

C=C1C[C@]23C[C@@]1(O)CC[C@H]2[C@@]12C=C[C@H](O)[C@@](C)(C(=O)O1)[C@H]2[C@@H]3C(=O)O
outcome [3]: inactive

CC(=O)O[C@H]1C[C@@H]2CC[C@@]1(C)C2(C)C
outcome [3]: inactive

CCCCCCCCSCCO
outcome [2]: inactive | outcome [3]: inactive

CCCCCCCC/C=C\CCCCCCCC(=O)OCC
outcome [2]: inactive

CCCCCCCCCCCCN1CCCCCC1=O
outcome [2]: inactive

OCCc1ccccc1
outcome [2]: inactive | outcome [3]: inactive

O=C1OC(=O)c2c(Cl)c(Cl)c(Cl)c(Cl)c21
outcome [2]: inactive | outcome [3]: inactive

CCCCOC(=O)CCCCCCCC(=O)OCCCC
outcome [2]: inactive | outcome [3]: inactive

OC[C@H]1O[C@@H]2O[C@H]3[C@H](O)[C@@H](O)[C@@H](O[C@H]4[C@H](O)[C@@H](O)[C@@H](O[C@H]5[C@H](O)[C@@H](O)[C@@H](O[C@H]6[C@H](O)[C@@H](O)[C@@H](O[C@H]7[C@H](O)[C@@H](O)[C@@H](O[C@H]8[C@H](O)[C@@H](O)[C@@H](O[C@H]9[C@H](O)[C@@H](O)[C@@H](O[C@H]1[C@H](O)[C@H]2O)O[C@@H]9CO)O[C@@H]8CO)O[C@@H]7CO)O[C@@H]6CO)O[C@@H]5CO)O[C@@H]4CO)O[C@@H]3CO
outcome [2]: inactive | outcome [3]: inactive

CCC1(C)NC(=O)NC1=O (centres undefined)
outcome [2]: inactive

O=Cc1ccccc1S(=O)(=O)O
AC50 [2]: 1.24 µM (active)

C[Si](C)(C)O[Si](C)(C)C
outcome [2]: inactive | outcome [3]: inactive

O=C(CC(=O)c1ccccc1)c1ccccc1
outcome [3]: inactive

CC(C=O)Cc1ccc(C(C)(C)C)cc1 (centres undefined)
outcome [2]: inactive | outcome [3]: inactive

CC1CCC(C(C)C)C(O)C1 (centres undefined)
outcome [2]: inactive

CCCC(C)=O
outcome [2]: inactive | outcome [3]: inactive

CCCCCC(C)=O
outcome [2]: inactive

CCOC(=O)C1OC1c1ccccc1 (centres undefined)
outcome [2]: inactive | outcome [3]: inactive

OCC(O)c1ccccc1 (centres undefined)
outcome [2]: inactive

C=Cc1ccc(C)cc1
outcome [2]: inactive

CCCCCCC(CO)CCCC (centres undefined)
outcome [2]: inactive | outcome [3]: inactive

C[C@H]1O[C@@H](O[C@H]2[C@@H](O)C[C@H](O[C@H]3[C@@H](O)C[C@H](O[C@H]4CC[C@@]5(C)[C@H](CC[C@@H]6[C@@H]5C[C@@H](O)[C@]5(C)[C@@H](C7=CC(=O)OC7)CC[C@]65O)C4)O[C@@H]3C)O[C@@H]2C)C[C@H](O)[C@@H]1O
AC50 [2]: 0.00928 µM (active) | AC50 [3]: 0.0148 µM (active)

CS(C)=O
outcome [2]: inactive | outcome [3]: inactive

CN1C(=O)c2ccccc2C1=O
outcome [2]: inactive

CCCCCCC(=O)c1ccccc1
outcome [2]: inactive

CCCCCCCCCCCCCCN(CCO)CCO
AC50 [2]: 23.7 µM (active)
